Screening data deposited in PubChem by ICCB-Longwood Screening Facility, Harvard Medical School.
CapD inh – Bacillus anthracis CapD inhibitors, primary screen, biochemical, fluorescence intensity | CapD gamma-glutamyltranspeptidase (Bacillus anthracis Ames Ancestor) | purified CapD enzyme, fluorescence intensity read-out; active compounds read low | z-score (no concentration beside the values) | 140,000 tested, 0.23% active; in the data active means z-score mostly below about -2.9, no sharp cut-off; inactive means mostly above about -1.9
Hits are given with their value; ! = not confirmed by another sample. The full list was thinned out, with hits kept by preference.

`O=C(CN1C(=O)c2cccc3cccc1c23)Nc1ccc(S(=O)(=O)N2CCCCCC2)cc1` gave CapD inh inactive.
Screening COc1cccc(NC(=S)/N=C(\N)Nc2nc(C)c3ccccc3n2)c1 returned CapD inh -5.9.
For CSC(=CC(=O)c1cccc2ccccc12)SC the results were CapD inh inactive.
For COc1ccc(-c2cc(C(=O)Nc3ccc(S(N)(=O)=O)cc3)c3ccccc3n2)cc1 the results were CapD inh inactive.
For N#C/C(=C\Nc1ccc(C(N)=O)cc1)c1nc(-c2ccccc2)cs1 the results were CapD inh inactive.
`Cc1ccc(/C=C2\CC/C(=C\c3ccc(C)o3)C2=O)o1` gave CapD inh inactive.
O=S(=O)(c1ccccc1)N1CCC(c2nc3ccccc3s2)CC1 was read as CapD inh inactive.
`COc1ccc(-n2nc(C(=O)N(C)c3ccccc3)c3c4ccccc4n(C)c3c2=O)cc1` gave CapD inh -4.3.
`COc1ccc(-n2nc(C(=O)N(C)Cc3ccccc3)c3c4ccccc4n(C)c3c2=O)cc1` gave CapD inh inactive.
For Cc1ccccc1NC(=O)NCCc1ccccc1 the results were CapD inh inactive.
`CCN(Cc1ccncc1)C(=O)NCCc1c[nH]c2ccc(C)cc12` gave CapD inh inactive.
`COc1cccc(C(=O)NC(=S)Nc2ccc(O)c(-c3nc4ccccc4s3)c2)c1` gave CapD inh inactive.
For CCN(CC)c1ccc(C(=O)N/N=C/c2ccc(C(F)(F)F)cc2F)cc1 the results were CapD inh inactive.
Screening CCN1C(=O)c2ccc(C(=O)NCC(C)C)cc2C1=O returned CapD inh inactive.
For CC(Oc1ccc(-c2ccccc2)c(F)c1)c1ccn(C(=O)c2ccco2)n1 (centres undefined) the results were CapD inh inactive.
N#Cc1c(-c2ccccc2)[nH]c(=S)[nH]c1=O was read as CapD inh -6.1.
`CN1/C(=C\C=C2C(=O)c3ccccc3C2=O)Sc2ccccc21` gave CapD inh inactive.
Cc1onc(-c2c(Cl)cccc2Cl)c1NC(=O)O/N=C(\N)Cc1ccc(C(C)(C)C)cc1 was read as CapD inh inactive.
`COc1nc(N(C)C)nc(N(OC)S(=O)(=O)c2ccccc2)n1` gave CapD inh inactive.
CCOC(=O)c1ccc(-c2ccc(Cl)cc2)s1 was read as CapD inh inactive.
O=C1N=c2ccccc2=C1N=Nc1c(O)[nH]c2ccccc12 was read as CapD inh inactive.
CC1CCCCN1C(=O)C12CC3CC(CC(C3)C1)C2 (centres undefined) was read as CapD inh inactive.
CCOC(=O)C1C(=O)NC(SCC(=O)Nc2ccc(Br)cc2)=C(C#N)C1c1ccccc1OCC (centres undefined) was read as CapD inh inactive.
`CCOC(=O)c1cc2c(c(CSc3cccc(C(F)(F)F)c3)c1)OCOC2` gave CapD inh inactive.
Screening O=C1c2sc3nnc(-c4ccccc4)c(=O)n3c2C(=O)N1c1ccc(Br)cc1 returned CapD inh inactive.
Screening COc1cc(OC)nc(C(Sc2ccc(NC(=O)c3cccs3)cc2)c2ccccc2)n1 (centres undefined) returned CapD inh inactive.
For O/N=C/c1c(SCc2cccc(C(F)(F)F)c2)nc2sccn12 the results were CapD inh inactive.
Screening COc1ccc(N(C(C)=O)S(=O)(=O)c2cc(OC)ccc2OC)cc1 returned CapD inh inactive.
For Cc1nn(CC(=O)Nn2c(-c3ccc(F)cc3)nc3ccccc3c2=O)c(C)c1[N+](=O)[O-] the results were CapD inh inactive.
CCCCn1c(O)c(C#N)c(C)c(N=Nc2ccc(OC)cc2)c1=O was read as CapD inh inactive.
Screening CN(C)c1ccc(-c2[nH]c(=S)[nH]c(=O)c2C#N)cc1 returned CapD inh inactive.
For O=C(O)c1ccc(Nc2nccc(Nc3ccccc3C(=O)O)n2)cc1 the results were CapD inh inactive.
`O=S(=O)(c1cccc(C(F)(F)F)c1)N1CCC(n2cccc2)CC1` gave CapD inh inactive.
For CC(C)(C)n1ncc(C(=O)O)c1C(F)(F)F the results were CapD inh inactive.
`COc1ccccc1C(=O)OC1CCN(C)CC1` gave CapD inh inactive.
CCc1ccc(N2C(=O)c3sc4nnc(C)c(=O)n4c3C2=O)cc1 was read as CapD inh -2.1.
For CCCNC(=O)Cn1nc(C)c2sc3ccccc3c2c1=O the results were CapD inh -5.8.
CCOC(=O)C1=C(N)n2c(s/c(=C\c3ccsc3)c2=O)=C(C#N)C1c1ccsc1 (centres undefined) was read as CapD inh inactive.
Screening CCOc1ccccc1NC(=O)c1c(NC(=O)c2ccc(Br)cc2)sc2c1CCCCC2 returned CapD inh inactive.
O=c1oc(-c2ccco2)ns1 was read as CapD inh -8.5.
For CCOCCOC(=O)C1=C(C)NC2=C(C(=O)CC(c3ccc(OC)cc3)C2)C1c1cccc2ccccc12 (centres undefined) the results were CapD inh inactive.
CC(C)N1CCC(=O)N(c2ccc(C(C)(C)C)cc2)C1=O was read as CapD inh inactive.
For CSC1=NSC2=NC(=O)/C(=C\c3ccc(-c4ccccc4)o3)C(=N)N12 the results were CapD inh inactive.
`Cc1csc2nc(CSc3nc4cc([N+](=O)[O-])ccc4s3)c(Br)n12` gave CapD inh inactive.
Screening O=C1CC(c2cccc(Oc3ccccc3)c2)c2cc(Br)c3ccccc3c2N1 (centres undefined) returned CapD inh inactive.
For COc1cc(Br)c(C2C(C(=O)OCCc3ccccc3)=C(C)NC3=C2C(=O)CCC3)cc1OC (centres undefined) the results were CapD inh inactive.
CC(=O)Oc1ccc(/C=C2/C(=N)N3C(=NC2=O)SN=C3SC(C)C)cc1 was read as CapD inh inactive.
`N#Cc1ccccc1CSc1nc2c(sc(=S)n2Cc2ccco2)c(=O)n1-c1ccc(F)cc1` gave CapD inh inactive.
`FC(F)(F)C1=Nc2cc(Cl)c(Cl)cc2N=C(c2cccs2)C1` gave CapD inh inactive.
For CC(C)(C)NC(=S)Nc1cc(C(F)(F)F)ccc1N1CCCCC1 the results were CapD inh inactive.
For CSC(=CC(=O)c1ccccc1F)SC the results were CapD inh -4.1.
For CCOC(=O)c1sc2ncnc(N3CCN(Cc4ccc5c(c4)OCO5)CC3)c2c1C the results were CapD inh inactive.
Cc1ccc(N2C(=O)Nc3ccc(Br)cc3C2(O)C(=O)N2CCN(c3ccccn3)CC2)cc1C (centres undefined) was read as CapD inh inactive.
O=C1CSC(N=Nc2c(O)[nH]c3ccccc23)=N1 was read as CapD inh -4.1.
For CC(=S)/C=C1\Sc2ccccc2N1C the results were CapD inh -5.3.
For N#C/C(=C\C=C\c1ccco1)c1nc(-c2ccccc2)cs1 the results were CapD inh -4.3.
For Cn1cncc1S(=O)(=O)/C(C#N)=N/Nc1ccc(OC(F)(F)F)cc1 the results were CapD inh inactive.
For COc1ccc(-c2nc3c(sc(=S)n3-c3ccccc3)c(=O)[nH]2)cc1 the results were CapD inh inactive.
Screening CSc1ccc(-c2nc(SCC(=O)NCc3ccco3)c(-c3ccccc3)[nH]2)cc1 returned CapD inh inactive.
`Cc1ccc(/C=C2\N=C(c3ccc(C4=N/C(=C\c5ccc(C)o5)C(=O)O4)cc3)OC2=O)o1` gave CapD inh inactive.
For Cc1c(-c2csc(-c3ccno3)n2)sc2ccccc12 the results were CapD inh -3.5.
`COc1ccc(C(=O)ON2C(=O)CCC2=O)cc1` gave CapD inh inactive.
`O=C(O)/C=C\C(=O)Nc1ccccc1C(=O)O` gave CapD inh inactive.
CN1CCN(c2cc(N(C)CCO)c([N+](=O)[O-])c3nonc23)CC1 was read as CapD inh -4.2.
Screening CC(=O)Nc1ccc2nc(C)sc2c1 returned CapD inh -5.7.
`COC(=O)c1ccc(NC(=O)C2CC2(c2cccc(C)c2)c2cccc(C)c2)cc1` (centres undefined) gave CapD inh inactive.
For Oc1[nH]c(=S)sc1C=Nc1ccccc1 the results were CapD inh inactive.
